According to PubChem BioAssay AID977607 (Broad Institute, 2014):
In all, about 1,500 compounds went through this assay and about 460 (31%) were called active. Not shown: some 1% with an inconclusive outcome. The list is a sample of the results. Potency and affinity values are given separately. Values without a mark were called inactive.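 The calls were made as follows: active = curve reaches 40% activation over neutral controls at an AC40 no higher than the top valid tested concentration; inconclusive = no clear call, values can overlap the other calls; inactive = signal moving opposite to the expected increase, and the rest.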

Test: GLuc-reported insulin release enhancers, glucose-stimulated beta cells – cell-based, INS-1E, Gaussia luciferase, luminescence, cherry-pick, set 2, dose response (AID 977607);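 also: 0% = median of the plate neutral control wells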
Details: INS-1E GLuc insulin secretion reporter, 2-3 h, hits give high values; at 35 µM, 100% = signal doubled over neutral wells unless noted

| Compound | max activation |
| --- | --- |
| CCOc1ccc(CCNC(=O)CCNC(=O)c2ccco2)cc1OCC | 12.9% [at 3.8 µM, 100% = signal doubled over neutral wells] |
| CC1(C)CC(=O)C(C=NC2CC(C)(C)NC(C)(C)C2)=C(O)C1 | -17.1% [at 0.005 µM, 100% = signal doubled over neutral wells] |
| CCSc1nnc(-c2cccnc2)n1-c1ccc(C)c(Cl)c1 | -13.6% [at 0.0016 µM, 100% = signal doubled over neutral wells] |
| CN(c1ccc(C(=O)N2CCN(Cc3ccccc3)CC2)cc1)S(=O)(=O)c1ccccc1 | -44.5% |
| O=C(CN1C(=O)CCC1=O)Nc1cccc2c1C(=O)NC2=O | -14.9% [at 1.2 µM, 100% = signal doubled over neutral wells] |
| O=C(NNC1CCN(Cc2ccccc2)CC1)c1ccccc1 | -25% [at 3.8 µM, 100% = signal doubled over neutral wells] |
| N=c1n(CCN2CCCCC2)c2ccccc2n1CC(O)COc1ccccc1 (stereo unspecified) | -22.3% [at 1.2 µM, 100% = signal doubled over neutral wells] |
| CN(Cc1ccc(OCC(O)CN(C)Cc2ccccc2)cc1)Cc1nccn1C (stereo unspecified) | -10.6% [at 0.0016 µM, 100% = signal doubled over neutral wells] |
| Cc1cccc2[nH]c3c(N4CC=C(c5ccc(F)cc5)CC4)ncnc3c12 | 18.7% [at 1.2 µM, 100% = signal doubled over neutral wells] |
| FC(F)(F)c1cc(-c2ccccc2)nc(-n2cc(Cl)cn2)n1 | -21.3% [at 0.015 µM, 100% = signal doubled over neutral wells] |
| CCN(C[C@H]1N[C@@](CC)(C(=O)OC)[C@H]2C(=O)N(C)C(=O)[C@@H]12)S(=O)(=O)c1ccc(OC)cc1 | -12.8% [at 0.42 µM, 100% = signal doubled over neutral wells] |
| COc1ccc(F)cc1C(=O)C1CCCN(C(=O)c2ccc(C(C)=O)s2)C1 (stereo unspecified) | -19.8% |
| COc1ccc(C(=O)C2CCCN(Cc3cccn3-c3nccs3)C2)cc1OC (stereo unspecified) | -15.9% [at 0.005 µM, 100% = signal doubled over neutral wells] |
| CC(C)C[C@H](NC(=O)c1nc[nH]c1C(=O)NC1CCN(C(=O)OC(C)(C)C)CC1)C(=O)OC(C)(C)C | 60.6% |
| CCOC(=O)c1[nH]cnc1C(=O)NC(C)C | -21.9% [at 0.135 µM, 100% = signal doubled over neutral wells] |
| CN1C(=O)NC(c2ccc(O)cc2)C2=C1CN(c1ccccc1)C2=O (stereo unspecified) | -22.4% [at 3.8 µM, 100% = signal doubled over neutral wells] |
| CC(C)c1c(C(=O)N/N=C/c2cccc3ccccc23)nnn1-c1nonc1N | -43.8% |
| O=C(COc1ccccc1Cl)NNC(=O)c1ccc2nc[nH]c2c1 | 15.8% [at 1.2 µM, 100% = signal doubled over neutral wells] |
| COC(=O)C[C@@H]1OC[C@H](C(C)C)N1S(=O)(=O)c1ccc(C)cc1 | -15.5% |

| Compound | max activation |
| --- | --- |
| O=C(COC(=O)c1ncc(Cl)c(Cl)c1Cl)NC1CCS(=O)(=O)C1 (stereo unspecified) | -18.3% |
| CCSc1ccc2nnc(-c3ccc(F)cc3)n2n1 | -17.1% [at 0.135 µM, 100% = signal doubled over neutral wells] |
| C=CCNc1sc(C(=O)C2CC2)c(N)c1C#N | -24.8% [at 0.0016 µM, 100% = signal doubled over neutral wells] |
| COCCNc1nc(NC(C)C)nc2ccsc12 | -19.2% [at 0.046 µM, 100% = signal doubled over neutral wells] |
| COc1ccc(Nc2nc(NCc3cccs3)nc3ccsc23)cc1OC | -40.6% |
| Cc1cc(NC(=O)COC(=O)c2oc3c(Cl)cccc3c2C)no1 | -17.9% [at 11 µM, 100% = signal doubled over neutral wells] |
| CCOC(=O)c1cnc2ccc(OCC)cc2c1N1CCN(c2ccccc2)CC1 | -39.9% |
| CCCOC(=O)Nc1ccc(S(=O)(=O)Nc2ncccn2)cc1 | -14.1% [at 11 µM, 100% = signal doubled over neutral wells] |
| O=C(c1cccc(F)c1)N1CCCc2ccccc21 | -18.1% [at 0.015 µM, 100% = signal doubled over neutral wells] |
| COc1nc(Nc2ccccc2)nc(OC)n1 | -12% [at 0.0016 µM, 100% = signal doubled over neutral wells] |
| CCOc1nc(Nc2ccccc2F)nc(OCC)n1 | -23.2% [at 0.0016 µM, 100% = signal doubled over neutral wells] |
| COc1ccc(S(=O)(=O)Nc2cccc(-c3ccc4nncn4n3)c2)cc1F | -16.1% [at 0.046 µM, 100% = signal doubled over neutral wells] |
| C=CCOc1cccc(C(=O)N2CCC(CCC(=O)NC3CC3)CC2)c1 | -8.53% [at 1.2 µM, 100% = signal doubled over neutral wells] |
| C[C@@H]1CN([C@@H](C)CO)C(=O)c2cc(Br)cnc2O[C@H]1CN(C)C(=O)C1CC1 | -19.6% [at 0.0016 µM, 100% = signal doubled over neutral wells] |
| NC(=O)C1CCN(c2nc(-c3ccccc3)nc3ccccc23)CC1 | -15.2% [at 3.8 µM, 100% = signal doubled over neutral wells] |
| Cc1ccccc1Nc1c(-c2ccncc2)nc2ccc(Cl)cn12 | -30.7% |
| COc1ccc(C(=O)c2ccc(OC)c(OC)c2)cc1 | -16.7% [at 0.42 µM, 100% = signal doubled over neutral wells] |
| CCOC(=O)c1sc2nc(-c3ccccc3)ccc2c1N | -12.9% |
| C[C@@H](NC(=O)C[C@@H]1C[C@@H]2c3cc(NC(=O)Nc4ccccc4F)ccc3O[C@@H]2[C@@H](CO)O1)c1ccccc1 | 34.4% [at 0.015 µM, 100% = signal doubled over neutral wells] |

| Compound | max activation |
| --- | --- |
| COc1ccc(-n2c(=S)[nH]c3cc(C(=O)Nc4ccc(OC)c(OC)c4)ccc3c2=O)cc1 | -16.1% [at 0.0016 µM, 100% = signal doubled over neutral wells] |
| COc1ccc(C(=O)Nc2cccnc2Cl)cc1OC | -21.1% [at 0.0016 µM, 100% = signal doubled over neutral wells] |
| O=C(Cc1csc(NC(=O)c2ccccc2)n1)NO | -12.5% [at 0.42 µM, 100% = signal doubled over neutral wells] |
| O=S(=O)(c1ccc(-c2csc(Nc3ccc(Br)cc3)n2)cc1)N1CCCC1 | -14.1% [at 0.42 µM, 100% = signal doubled over neutral wells] |
| CS(=O)(=O)N1CCCCC1c1cc(C(=O)Nc2cccc3c2CCCC3)no1 (stereo unspecified) | -21.9% [at 0.0016 µM, 100% = signal doubled over neutral wells] |
| Cc1ccc(S(=O)(=O)NCc2csc(-c3cccs3)n2)cc1 | -16% [at 0.42 µM, 100% = signal doubled over neutral wells] |
| COc1ccc(CCN(C)C(=O)C(CCSC)NC(=O)c2ccco2)cc1OC (stereo unspecified) | 35.3% |
| Nc1nc(N)nc(-c2ccc(Cl)cc2)n1 | 24.3% |
| CC(C)(C)NC(=O)N1c2ccccc2Sc2ccccc21 | -17.6% [at 0.42 µM, 100% = signal doubled over neutral wells] |
| CC(=O)c1c(C)oc2ccc(NS(=O)(=O)c3ccc(F)cc3C)cc12 | -28.4% |
| CS(=O)(=O)c1nc(S(=O)(=O)c2ccc(Cl)cc2)c(N2CCCCCC2)s1 | -34.1% |
| Cc1nc2ccccc2c(=O)n1CCCN1CCOCC1 | -15.9% [at 0.046 µM, 100% = signal doubled over neutral wells] |
| Cc1ccc2c(c1)c(-c1ccccc1)nc1nncn12 | -21.1% [at 1.2 µM, 100% = signal doubled over neutral wells] |
| COc1nc(-c2ccccc2)c2cc(C)ccc2n1 | 42.4% [at 1.2 µM, 100% = signal doubled over neutral wells] |
| CCN(CC)C(=O)n1c(Cc2ccccc2)nc2ccccc21 | -14.4% [at 0.005 µM, 100% = signal doubled over neutral wells] |
| CCCc1cc2c(OC)ccc(O)c2c(=O)n1C | -19.2% [at 0.42 µM, 100% = signal doubled over neutral wells] |
| CCCNC(=O)c1ccccc1NC(=O)COc1ccc(OC)cc1 | -16% [at 11 µM, 100% = signal doubled over neutral wells] |
| CCOc1ccc(NC(=O)[C@@H](NC(=O)OCc2ccccc2)[C@@H](C)CC)cc1 | -32.5% [at 11 µM, 100% = signal doubled over neutral wells] |
